Compounds without any hit were thinned out: in the full panel of roughly 83,000, 20% have a hit.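 Percent growth is the endpoint: 0 to 100 indicates growth inhibition (40 means 60% inhibition), 0 means no net growth, and negative values indicate cell death.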 Activity calls are given as the source filed them. How the source made its calls: active means growth percent below 10; inactive means the rest.

The subject of one assay is A549/ATCC NSCLC. Description: NCI-60 one-dose screen, 48 h (100 = growth as untreated, 0 = no growth, -100 = all killed). The note with it: 10 µM unless noted.
For the molecule `CCC(CO)Nc1nc2ccc(Cl)cc2c2ccccc12` (stereo not given), the growth was 55.3% (inactive).

Consider `NS(=O)(=O)c1ccc(-n2nc(C(=O)N/N=C\c3ccc(F)cc3)cc2-c2ccc(Cl)cc2)cc1`, for which the growth was 95.1% (inactive). The same measure, in the same setting: the result for `O=S(=O)(NCCCNc1cc(-c2c(-c3cccc(O)c3)nc3sccn23)ccn1)c1cccc(Cl)c1` reads 66.5% (inactive); that for `CC(=O)n1c(-c2ccc(Cl)cc2)nc2c(c1=O)C(c1ccc(Cl)cc1)c1sc3c(Cl)cccc3c1O2` (stereo not given), -63.7% (active).

As to `C=C(C)[C@@H]1CC[C@]2(C(=O)NC3CCCCC3)CC[C@]3(C)[C@H](CC[C@@H]4[C@@]5(C)CCC(=O)C(C)(C)[C@@H]5CC[C@]43C)[C@@H]12`, the growth was 85.6% (inactive).

For the molecule `O=[N+]([O-])c1ccc(-c2cc(-c3ccc(Nc4nc(Nc5ccc(Cl)cc5)nc(Nc5ccc(Cl)cc5)n4)cc3)no2)cc1`, the growth is 88.6% (inactive). Still for that read-out and setting: the figure for `Cc1c2c(c(C)c3c1oc1cc(O)ccc13)C(=O)N(CCN1CCCCC1)C2=O` is 81.2% (inactive).

Another assay deals with 786-0 renal. The assay is described as above. The note with it: 10 µM unless noted.
In the case of `COc1cc(Cn2ncc3ccc(NC(=O)c4cc5ccccc5oc4=N)cc32)cc(OC)c1OC`, the growth was 68% (inactive). On the same count and under the same terms, the figure for `N=C1C(c2nc(-c3ccc(Br)cc3)cs2)=C(O)CN1Cc1cccnc1` is 35.2% (inactive); for `COc1ccc(/C=C/c2c(C(=O)/C=C/c3cccs3)c(C)nc3ccccc23)cc1` it is 90.6% (inactive); for `N#C/C(=C\c1ccc(Br)cc1)n1nnc2cc(F)c(F)cc21` it is 23.2% (inactive). As for `C[C@@H]1N=C(c2ccc3ccccc3n2)Nc2nc3ccccn3c2C1=O`, the growth was 98.3% (inactive). On the same count and under the same terms, the figure for `CCCCc1ccc(Nc2ccc(Nc3ccc(CCCC)cc3S(=O)(=O)O)c3c2C(=O)c2ccccc2C3=O)c(S(=O)(=O)O)c1` is 117% (inactive); for `COc1ccc(OC)c2c1[nH]c(=O)c1c3ncccc3cn21` it is 34.7% (inactive); for `COc1ccc(NC(=O)CSc2nc(C)c(C(C)=O)n2-c2ccc(Cl)cc2)cc1` it is 106% (inactive).

Regarding `COc1cccc(-c2nn(-c3ccccc3)cc2-c2ccnc(NCCNC(=O)Nc3cccc(C(F)(F)F)c3)c2)c1`, the growth is 22.7% (inactive). Still for that read-out and setting: the result for `O=C(NCCCNc1cc(-c2cn(-c3ccccc3)nc2-c2cccc(O)c2)ccn1)c1ccccc1` reads -29.8% (active); that for `Cc1cc(NCc2cc(Nc3ccnc4cc(Cl)ccc34)ccc2F)nc(N2CCCC2)n1`, -83.9% (active); that for `Oc1ccc(CN2CCC(N3CCOCC3)CC2)c2cccnc12`, 35.1% (inactive). Same read-out and setting: the result for `CCN(CC)c1nc(SCC(=O)Nc2nc3ccc(C)cc3s2)nc(-c2ccccc2)c1C#N` reads 93.8% (inactive); that for `Clc1cccc(Cl)c1C(Nc1nc2ccccc2s1)Nc1nc2ccccc2s1`, 110% (inactive).

`C[C@H]1[C@H]2[C@H]3CC[C@@H]4[C@@]5(C)C/C(=C/c6cccnc6)C(=O)C(C)(C)[C@@H]5CC[C@@]4(C)[C@]3(C)CC[C@]23CO[C@]1(C)[C@@H](C(=O)/C=C\c1cccnc1)C3`: the growth is -39% (active).

Take `O=c1ccn2nc3ccccc3c2[nH]1`: the growth is 99.2% (inactive). In the case of `COc1ccccc1NC(=O)N/C(N)=N/c1nc2ccccc2s1`, the growth was 40.2% (inactive). On the same count and under the same terms, the figure for `COc1c(CCC[P+](c2ccccc2)(c2ccccc2)c2ccccc2)cc2c(c1OC)OCO2` is 21.8% (inactive); for `COc1ccc(C(=O)Nn2c(NCC(=O)N3c4ccccc4Sc4ccccc43)nnc2-c2ccc(O)cc2)cc1` it is 100% (inactive); for `COc1ccc(-c2nc3c(c(=O)n2C(C)=O)C(c2ccc(Cl)cc2)c2sc4c(Cl)cccc4c2O3)cc1` (stereo not given) it is -50.1% (active). For `Cc1nc2c(c(N3CCCc4ccccc43)n1)CCC2`, the growth was 10.1% (inactive). Still for that read-out and setting: the figure for `CC1=C([Se]CC(OC(=O)CC[Se]c2ccccc2)C(=O)NCCCCCC(=O)OCc2ccccc2)C(=O)c2ccccc2C1=O` (stereo not given) is 58.2% (inactive); for `Cc1cc(NCCCCNc2ccnc3cc(Cl)ccc23)nc(Nc2ccc(C(=O)N3CCCC3)cc2)n1` it is 68.4% (inactive); for `Cc1ccc(N(C(=O)CCc2c[nH]c3ccccc23)[C@H](C(=O)Nc2ccc(Cl)cc2)c2cccc([N+](=O)[O-])c2)cc1` it is 90.5% (inactive). On the same count and under the same terms, the result for `O=c1[nH]c2ccccc2n1C1CCN(CCOc2ccccc2)CC1` reads 100% (inactive); that for `c1ccc2c(c1)nc(CN1CCOCC1)n1cc(N3CCCC3)nc21`, 91.8% (inactive); that for `CC/C=C1/C(=O)C=C[C@@H]1C/C=C\CCCC(=O)O`, 102% (inactive). With `COC(=O)[C@]12CC[C@@H](C)[C@H](C)[C@@H]1C1=CC[C@@H]3[C@@]4(C)C(C=O)=C[C@@](C)(COS(C)(=O)=O)C4[C@H](O)C[C@@]3(C)[C@]1(C)CC2` (stereo not given in full), the growth is -91.5% (active).
